Each structure is given as a SMILES string.

In experiment [1] the target is T1, Inhibitor of nuclear factor kappa-B kinase subunit epsilon (Homo sapiens) (UniProt Q14164).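 Note: reported values are averaged percent inhibition figures against human IKKε.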
T1 sequence (whole entry): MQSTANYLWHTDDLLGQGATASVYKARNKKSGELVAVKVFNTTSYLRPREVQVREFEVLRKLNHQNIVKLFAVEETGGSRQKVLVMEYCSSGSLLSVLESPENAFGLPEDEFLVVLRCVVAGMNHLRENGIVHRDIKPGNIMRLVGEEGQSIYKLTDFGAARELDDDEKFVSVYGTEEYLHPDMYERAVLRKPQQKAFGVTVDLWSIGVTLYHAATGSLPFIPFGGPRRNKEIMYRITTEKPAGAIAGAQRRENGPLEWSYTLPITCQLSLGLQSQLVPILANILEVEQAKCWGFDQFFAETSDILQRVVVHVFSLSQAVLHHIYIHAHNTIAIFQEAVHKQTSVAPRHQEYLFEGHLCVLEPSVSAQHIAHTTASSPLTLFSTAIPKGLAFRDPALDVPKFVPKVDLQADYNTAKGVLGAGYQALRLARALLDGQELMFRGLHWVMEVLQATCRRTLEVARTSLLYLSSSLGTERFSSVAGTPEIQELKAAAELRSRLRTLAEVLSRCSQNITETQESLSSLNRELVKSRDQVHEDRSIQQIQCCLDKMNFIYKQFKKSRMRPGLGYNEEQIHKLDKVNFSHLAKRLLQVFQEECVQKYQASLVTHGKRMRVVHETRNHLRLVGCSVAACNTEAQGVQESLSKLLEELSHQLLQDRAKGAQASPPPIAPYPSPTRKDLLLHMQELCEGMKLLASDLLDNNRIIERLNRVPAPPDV
To be noted: at 1 µM.

Experiment [2] addresses T2, Serine/threonine-protein kinase Nek1 (Homo sapiens) (UniProt Q96PY6).
T2 sequence (whole entry): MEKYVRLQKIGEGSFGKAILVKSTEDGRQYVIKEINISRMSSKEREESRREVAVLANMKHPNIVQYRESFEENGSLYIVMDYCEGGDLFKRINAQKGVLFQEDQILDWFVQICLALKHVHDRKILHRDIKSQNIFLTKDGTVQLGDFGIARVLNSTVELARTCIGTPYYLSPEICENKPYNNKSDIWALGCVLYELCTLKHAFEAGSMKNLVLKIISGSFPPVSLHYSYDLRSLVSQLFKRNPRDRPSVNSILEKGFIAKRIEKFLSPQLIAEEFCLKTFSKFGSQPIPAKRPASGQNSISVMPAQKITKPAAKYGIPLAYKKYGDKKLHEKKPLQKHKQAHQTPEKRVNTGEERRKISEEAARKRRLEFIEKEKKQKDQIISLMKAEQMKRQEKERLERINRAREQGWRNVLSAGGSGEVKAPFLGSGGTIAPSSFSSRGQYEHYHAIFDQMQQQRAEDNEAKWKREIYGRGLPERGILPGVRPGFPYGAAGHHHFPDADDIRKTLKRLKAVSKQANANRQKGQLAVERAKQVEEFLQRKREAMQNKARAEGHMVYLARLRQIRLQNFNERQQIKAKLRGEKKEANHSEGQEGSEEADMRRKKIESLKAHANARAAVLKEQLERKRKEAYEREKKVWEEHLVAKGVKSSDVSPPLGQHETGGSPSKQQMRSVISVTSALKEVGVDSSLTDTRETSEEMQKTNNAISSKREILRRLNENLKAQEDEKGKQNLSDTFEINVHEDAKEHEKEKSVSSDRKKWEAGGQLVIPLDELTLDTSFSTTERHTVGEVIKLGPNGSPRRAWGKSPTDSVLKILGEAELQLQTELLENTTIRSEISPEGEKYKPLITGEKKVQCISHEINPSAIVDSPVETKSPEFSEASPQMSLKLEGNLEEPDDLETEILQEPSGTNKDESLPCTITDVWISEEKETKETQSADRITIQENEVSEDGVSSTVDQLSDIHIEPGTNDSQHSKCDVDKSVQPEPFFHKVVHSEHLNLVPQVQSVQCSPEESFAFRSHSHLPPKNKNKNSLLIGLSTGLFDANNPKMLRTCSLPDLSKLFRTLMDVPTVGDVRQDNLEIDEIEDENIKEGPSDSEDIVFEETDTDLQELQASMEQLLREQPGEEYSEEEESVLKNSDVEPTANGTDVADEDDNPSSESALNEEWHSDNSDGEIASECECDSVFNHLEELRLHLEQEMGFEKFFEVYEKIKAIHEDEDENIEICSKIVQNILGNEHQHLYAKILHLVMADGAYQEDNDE
To be noted: at 0.1 µM.

Experiment [3] has as its target T2, Serine/threonine-protein kinase Nek1 (Homo sapiens). To be noted: at 1 µM.
Experiment [4] deals with T3, Serine/threonine-protein kinase Nek2 (Homo sapiens) (UniProt P51955).
T3 sequence (whole entry): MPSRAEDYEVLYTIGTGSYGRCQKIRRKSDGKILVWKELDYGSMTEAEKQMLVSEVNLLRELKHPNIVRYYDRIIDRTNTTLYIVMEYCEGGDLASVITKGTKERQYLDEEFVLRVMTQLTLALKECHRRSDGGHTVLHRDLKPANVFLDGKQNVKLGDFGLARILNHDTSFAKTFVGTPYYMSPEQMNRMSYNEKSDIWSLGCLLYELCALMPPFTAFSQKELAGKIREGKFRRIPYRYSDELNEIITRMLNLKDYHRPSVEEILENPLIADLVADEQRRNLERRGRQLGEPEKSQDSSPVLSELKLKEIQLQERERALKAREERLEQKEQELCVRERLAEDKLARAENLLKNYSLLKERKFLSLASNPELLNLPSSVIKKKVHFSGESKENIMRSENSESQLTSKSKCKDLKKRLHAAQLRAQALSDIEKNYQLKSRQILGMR
To be noted: at 0.1 µM.

The target in experiment [5] is T3, Serine/threonine-protein kinase Nek2 (Homo sapiens). Conditions: at 1 µM.
The target in experiment [6] is Serine/threonine-protein kinase Nek6 (Homo sapiens) (UniProt Q9HC98). To be noted: at 0.1 µM.
For experiment [7] the target is unchanged. To be noted: at 1 µM.
Experiment [8] concerns the target Serine/threonine-protein kinase Nek7 (Homo sapiens) (UniProt Q8TDX7). Conditions: at 0.1 µM.
Experiment [9] shares this target. Conditions: at 1 µM.
The target in experiment [10] is T4, Serine/threonine-protein kinase Nek9 (Homo sapiens) (UniProt Q8TD19).
T4 sequence (whole entry): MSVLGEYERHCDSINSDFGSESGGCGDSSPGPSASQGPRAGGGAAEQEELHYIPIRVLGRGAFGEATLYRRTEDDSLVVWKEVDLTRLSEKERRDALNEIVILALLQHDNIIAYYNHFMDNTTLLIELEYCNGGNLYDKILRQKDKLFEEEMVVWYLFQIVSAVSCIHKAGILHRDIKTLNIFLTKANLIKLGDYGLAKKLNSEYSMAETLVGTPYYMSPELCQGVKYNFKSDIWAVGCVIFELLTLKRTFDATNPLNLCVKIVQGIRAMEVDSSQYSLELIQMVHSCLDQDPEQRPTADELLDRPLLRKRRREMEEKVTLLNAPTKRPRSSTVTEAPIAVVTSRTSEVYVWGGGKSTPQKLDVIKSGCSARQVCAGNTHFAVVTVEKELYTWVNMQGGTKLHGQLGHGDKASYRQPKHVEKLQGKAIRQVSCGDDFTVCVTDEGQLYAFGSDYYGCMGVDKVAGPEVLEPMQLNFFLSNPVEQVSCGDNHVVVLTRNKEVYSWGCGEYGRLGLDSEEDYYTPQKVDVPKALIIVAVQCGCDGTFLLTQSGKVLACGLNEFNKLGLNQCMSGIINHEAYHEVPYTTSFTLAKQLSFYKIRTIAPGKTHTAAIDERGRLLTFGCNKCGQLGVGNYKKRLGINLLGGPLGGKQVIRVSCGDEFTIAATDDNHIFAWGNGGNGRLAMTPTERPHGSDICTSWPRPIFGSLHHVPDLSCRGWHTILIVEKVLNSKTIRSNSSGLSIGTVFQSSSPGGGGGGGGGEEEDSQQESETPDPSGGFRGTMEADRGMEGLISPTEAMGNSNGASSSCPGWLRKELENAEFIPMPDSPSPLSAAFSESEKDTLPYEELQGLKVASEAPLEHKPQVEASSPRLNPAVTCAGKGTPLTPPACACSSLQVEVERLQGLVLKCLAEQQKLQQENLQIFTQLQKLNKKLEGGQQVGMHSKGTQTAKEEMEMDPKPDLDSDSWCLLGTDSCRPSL
Conditions: at 0.1 µM.

The target of experiment [11] is T4, Serine/threonine-protein kinase Nek9 (Homo sapiens). Conditions: at 1 µM.
The target in experiment [12] is Serine/threonine-protein kinase PLK1 (Homo sapiens) (UniProt P53350). Conditions: at 0.1 µM.
For experiment [13] the target is unchanged. Conditions: at 1 µM.
Experiment [14] addresses T5, Dual specificity protein kinase TTK (Homo sapiens) (UniProt P33981).
T5 sequence (whole entry): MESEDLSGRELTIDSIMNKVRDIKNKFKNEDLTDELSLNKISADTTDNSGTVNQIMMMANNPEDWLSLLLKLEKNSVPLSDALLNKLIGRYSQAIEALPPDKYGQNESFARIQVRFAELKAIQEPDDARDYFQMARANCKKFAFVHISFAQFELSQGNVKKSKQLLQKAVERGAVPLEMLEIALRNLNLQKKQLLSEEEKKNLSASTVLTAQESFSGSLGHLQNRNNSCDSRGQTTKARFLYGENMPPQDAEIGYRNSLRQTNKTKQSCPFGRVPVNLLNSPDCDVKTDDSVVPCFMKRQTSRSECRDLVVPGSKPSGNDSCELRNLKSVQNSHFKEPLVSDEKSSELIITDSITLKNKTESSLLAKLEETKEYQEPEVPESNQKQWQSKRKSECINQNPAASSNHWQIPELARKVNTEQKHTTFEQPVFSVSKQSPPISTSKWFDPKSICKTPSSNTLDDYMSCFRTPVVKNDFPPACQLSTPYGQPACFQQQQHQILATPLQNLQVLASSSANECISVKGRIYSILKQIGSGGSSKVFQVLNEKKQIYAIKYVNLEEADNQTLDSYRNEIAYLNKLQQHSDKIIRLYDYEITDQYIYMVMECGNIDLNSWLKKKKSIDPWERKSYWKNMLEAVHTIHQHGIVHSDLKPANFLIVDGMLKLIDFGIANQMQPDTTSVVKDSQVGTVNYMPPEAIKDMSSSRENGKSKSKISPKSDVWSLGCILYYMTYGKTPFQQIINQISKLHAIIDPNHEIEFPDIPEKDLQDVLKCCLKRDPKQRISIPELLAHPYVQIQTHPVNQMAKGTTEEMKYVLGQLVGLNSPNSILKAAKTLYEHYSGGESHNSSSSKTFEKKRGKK
To be noted: at 0.1 µM.

Experiment [15] relates to T6, Receptor-type tyrosine-protein kinase FLT3 (Homo sapiens), P36888 [D835Y].
T6 sequence (whole entry): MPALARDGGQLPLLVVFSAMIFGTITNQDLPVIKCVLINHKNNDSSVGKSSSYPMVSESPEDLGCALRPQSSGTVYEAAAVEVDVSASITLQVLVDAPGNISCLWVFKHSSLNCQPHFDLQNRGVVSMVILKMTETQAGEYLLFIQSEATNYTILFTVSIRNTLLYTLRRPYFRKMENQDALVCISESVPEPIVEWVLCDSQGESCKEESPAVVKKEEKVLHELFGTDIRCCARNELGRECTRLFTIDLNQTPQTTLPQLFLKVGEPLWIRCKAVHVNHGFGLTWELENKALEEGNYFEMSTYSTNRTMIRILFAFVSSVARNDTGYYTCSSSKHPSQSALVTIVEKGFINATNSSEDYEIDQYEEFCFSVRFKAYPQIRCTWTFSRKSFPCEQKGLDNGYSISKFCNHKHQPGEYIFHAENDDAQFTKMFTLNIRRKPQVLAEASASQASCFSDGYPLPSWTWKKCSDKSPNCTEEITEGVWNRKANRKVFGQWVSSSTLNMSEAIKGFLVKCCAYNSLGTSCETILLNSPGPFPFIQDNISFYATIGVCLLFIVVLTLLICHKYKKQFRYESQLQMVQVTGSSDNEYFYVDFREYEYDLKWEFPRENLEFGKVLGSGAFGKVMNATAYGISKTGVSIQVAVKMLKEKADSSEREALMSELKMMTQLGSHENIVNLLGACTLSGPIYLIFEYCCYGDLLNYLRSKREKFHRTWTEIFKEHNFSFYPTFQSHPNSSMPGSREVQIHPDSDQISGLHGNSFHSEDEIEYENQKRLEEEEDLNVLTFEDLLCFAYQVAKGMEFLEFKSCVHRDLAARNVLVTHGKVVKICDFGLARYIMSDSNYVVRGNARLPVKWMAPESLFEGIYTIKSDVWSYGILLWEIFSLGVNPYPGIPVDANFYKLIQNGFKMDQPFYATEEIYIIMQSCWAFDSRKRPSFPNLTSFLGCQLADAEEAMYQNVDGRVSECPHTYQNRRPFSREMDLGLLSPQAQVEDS
To be noted: at 1 µM.

The target of experiment [16] is Vascular endothelial growth factor receptor 3 (Homo sapiens) (UniProt P35916). Conditions: at 0.1 µM.
For experiment [17] the target is unchanged. To be noted: at 1 µM.
In experiment [18] the target is Macrophage colony-stimulating factor 1 receptor (Homo sapiens) (UniProt P07333). Conditions: at 0.1 µM.
Experiment [19] has the same target. To be noted: at 1 µM.
Experiment [20] has as its target Tyrosine-protein kinase Fyn (Homo sapiens) (UniProt P06241). Conditions: at 0.1 µM.

Chain of Serine/threonine-protein kinase Nek7 (Homo sapiens) (Q8TDX7 whole entry, looked up): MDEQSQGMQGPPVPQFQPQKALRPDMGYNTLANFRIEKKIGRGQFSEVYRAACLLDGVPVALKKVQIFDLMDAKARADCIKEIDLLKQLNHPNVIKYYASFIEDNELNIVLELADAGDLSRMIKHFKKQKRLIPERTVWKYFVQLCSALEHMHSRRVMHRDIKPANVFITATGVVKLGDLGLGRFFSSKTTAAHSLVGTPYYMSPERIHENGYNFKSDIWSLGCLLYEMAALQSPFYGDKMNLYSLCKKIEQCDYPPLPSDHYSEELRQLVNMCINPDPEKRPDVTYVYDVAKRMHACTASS
Chain of Macrophage colony-stimulating factor 1 receptor (Homo sapiens) (P07333 whole entry): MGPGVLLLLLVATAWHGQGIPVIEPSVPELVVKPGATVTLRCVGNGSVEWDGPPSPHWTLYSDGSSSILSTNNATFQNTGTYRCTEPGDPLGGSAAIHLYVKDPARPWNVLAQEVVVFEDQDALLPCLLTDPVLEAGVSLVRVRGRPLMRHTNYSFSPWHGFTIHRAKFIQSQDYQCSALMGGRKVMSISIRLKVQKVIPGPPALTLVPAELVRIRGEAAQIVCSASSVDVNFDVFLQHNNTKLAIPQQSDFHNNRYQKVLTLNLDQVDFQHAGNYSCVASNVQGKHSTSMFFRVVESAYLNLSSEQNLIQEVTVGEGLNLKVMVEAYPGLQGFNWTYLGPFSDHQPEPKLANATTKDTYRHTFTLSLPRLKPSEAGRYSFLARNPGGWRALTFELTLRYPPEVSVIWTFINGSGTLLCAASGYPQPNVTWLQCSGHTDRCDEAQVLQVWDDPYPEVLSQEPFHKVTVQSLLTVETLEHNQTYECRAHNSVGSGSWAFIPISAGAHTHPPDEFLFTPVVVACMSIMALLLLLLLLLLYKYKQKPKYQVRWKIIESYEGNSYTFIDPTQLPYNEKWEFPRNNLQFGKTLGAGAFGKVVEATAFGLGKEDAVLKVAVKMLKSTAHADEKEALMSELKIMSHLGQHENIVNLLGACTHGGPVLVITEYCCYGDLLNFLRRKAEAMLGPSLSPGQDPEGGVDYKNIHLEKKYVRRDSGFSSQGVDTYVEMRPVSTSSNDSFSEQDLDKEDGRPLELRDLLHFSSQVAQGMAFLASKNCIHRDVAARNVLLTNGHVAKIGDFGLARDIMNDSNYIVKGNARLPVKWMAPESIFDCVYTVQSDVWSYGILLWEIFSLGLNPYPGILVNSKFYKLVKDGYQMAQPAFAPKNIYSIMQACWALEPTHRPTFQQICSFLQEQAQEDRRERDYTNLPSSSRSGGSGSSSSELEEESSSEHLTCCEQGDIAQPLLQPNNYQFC
Chain of Serine/threonine-protein kinase PLK1 (Homo sapiens) (P53350 whole entry): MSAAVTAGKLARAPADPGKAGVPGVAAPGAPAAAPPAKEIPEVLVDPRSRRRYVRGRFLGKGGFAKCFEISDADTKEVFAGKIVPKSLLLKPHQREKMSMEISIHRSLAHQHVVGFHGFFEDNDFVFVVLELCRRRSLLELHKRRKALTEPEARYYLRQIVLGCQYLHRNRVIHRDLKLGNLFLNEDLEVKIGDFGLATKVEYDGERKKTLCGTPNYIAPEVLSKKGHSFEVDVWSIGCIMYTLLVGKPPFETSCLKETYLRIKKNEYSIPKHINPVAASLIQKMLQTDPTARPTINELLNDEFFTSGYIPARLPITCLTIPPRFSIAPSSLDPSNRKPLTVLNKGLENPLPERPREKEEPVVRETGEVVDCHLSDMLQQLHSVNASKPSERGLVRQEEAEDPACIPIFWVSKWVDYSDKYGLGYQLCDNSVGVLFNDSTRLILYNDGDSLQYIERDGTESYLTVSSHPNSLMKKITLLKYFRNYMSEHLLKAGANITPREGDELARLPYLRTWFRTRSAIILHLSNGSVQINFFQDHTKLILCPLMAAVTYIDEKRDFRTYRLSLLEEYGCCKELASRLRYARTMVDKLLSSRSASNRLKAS
Chain of Vascular endothelial growth factor receptor 3 (Homo sapiens) (P35916 whole entry): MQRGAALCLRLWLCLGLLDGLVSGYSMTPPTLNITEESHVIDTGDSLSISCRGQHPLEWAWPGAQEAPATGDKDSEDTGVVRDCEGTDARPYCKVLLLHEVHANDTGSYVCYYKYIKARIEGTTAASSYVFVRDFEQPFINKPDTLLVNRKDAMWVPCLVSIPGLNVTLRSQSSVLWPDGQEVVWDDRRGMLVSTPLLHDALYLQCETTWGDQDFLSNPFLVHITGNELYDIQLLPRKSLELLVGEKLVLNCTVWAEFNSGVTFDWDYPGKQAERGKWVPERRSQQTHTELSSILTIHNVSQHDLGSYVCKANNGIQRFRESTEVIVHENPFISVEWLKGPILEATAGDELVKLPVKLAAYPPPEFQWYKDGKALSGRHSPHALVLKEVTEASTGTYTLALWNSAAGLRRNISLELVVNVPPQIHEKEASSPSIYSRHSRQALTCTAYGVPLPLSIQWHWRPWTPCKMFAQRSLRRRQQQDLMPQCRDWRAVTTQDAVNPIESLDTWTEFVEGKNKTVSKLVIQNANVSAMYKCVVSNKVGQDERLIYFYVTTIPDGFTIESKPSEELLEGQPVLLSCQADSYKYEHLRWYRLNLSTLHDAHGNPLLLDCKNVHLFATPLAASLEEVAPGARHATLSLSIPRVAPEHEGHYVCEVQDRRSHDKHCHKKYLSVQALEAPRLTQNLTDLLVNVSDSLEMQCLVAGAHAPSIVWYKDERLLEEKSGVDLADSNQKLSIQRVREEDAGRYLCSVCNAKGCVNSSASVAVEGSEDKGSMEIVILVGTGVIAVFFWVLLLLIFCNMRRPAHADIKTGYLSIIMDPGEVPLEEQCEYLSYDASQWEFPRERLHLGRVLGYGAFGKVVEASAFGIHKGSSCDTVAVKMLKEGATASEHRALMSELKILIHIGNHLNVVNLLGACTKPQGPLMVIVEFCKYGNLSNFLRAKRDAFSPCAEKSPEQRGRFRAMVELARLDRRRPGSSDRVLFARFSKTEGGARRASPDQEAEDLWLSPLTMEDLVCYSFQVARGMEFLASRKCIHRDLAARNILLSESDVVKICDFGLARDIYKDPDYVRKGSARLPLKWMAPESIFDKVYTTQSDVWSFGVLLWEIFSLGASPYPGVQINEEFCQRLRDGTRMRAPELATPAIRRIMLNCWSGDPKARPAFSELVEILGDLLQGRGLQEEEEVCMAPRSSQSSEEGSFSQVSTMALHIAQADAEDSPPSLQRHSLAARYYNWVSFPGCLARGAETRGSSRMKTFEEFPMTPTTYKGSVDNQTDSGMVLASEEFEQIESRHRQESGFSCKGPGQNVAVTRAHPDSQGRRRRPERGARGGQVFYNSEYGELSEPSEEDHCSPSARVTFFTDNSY
Chain of Serine/threonine-protein kinase Nek6 (Homo sapiens) (Q9HC98 whole entry): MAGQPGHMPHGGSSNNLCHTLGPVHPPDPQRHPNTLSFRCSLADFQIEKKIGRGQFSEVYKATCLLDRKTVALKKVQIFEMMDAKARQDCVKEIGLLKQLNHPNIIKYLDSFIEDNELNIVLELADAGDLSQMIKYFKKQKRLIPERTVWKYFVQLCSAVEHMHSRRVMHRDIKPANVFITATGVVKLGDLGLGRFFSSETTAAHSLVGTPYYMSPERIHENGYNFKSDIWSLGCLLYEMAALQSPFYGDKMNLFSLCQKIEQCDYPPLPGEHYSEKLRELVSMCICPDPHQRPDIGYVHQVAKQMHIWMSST
Chain of Tyrosine-protein kinase Fyn (Homo sapiens) (P06241 2-537 limits assumed): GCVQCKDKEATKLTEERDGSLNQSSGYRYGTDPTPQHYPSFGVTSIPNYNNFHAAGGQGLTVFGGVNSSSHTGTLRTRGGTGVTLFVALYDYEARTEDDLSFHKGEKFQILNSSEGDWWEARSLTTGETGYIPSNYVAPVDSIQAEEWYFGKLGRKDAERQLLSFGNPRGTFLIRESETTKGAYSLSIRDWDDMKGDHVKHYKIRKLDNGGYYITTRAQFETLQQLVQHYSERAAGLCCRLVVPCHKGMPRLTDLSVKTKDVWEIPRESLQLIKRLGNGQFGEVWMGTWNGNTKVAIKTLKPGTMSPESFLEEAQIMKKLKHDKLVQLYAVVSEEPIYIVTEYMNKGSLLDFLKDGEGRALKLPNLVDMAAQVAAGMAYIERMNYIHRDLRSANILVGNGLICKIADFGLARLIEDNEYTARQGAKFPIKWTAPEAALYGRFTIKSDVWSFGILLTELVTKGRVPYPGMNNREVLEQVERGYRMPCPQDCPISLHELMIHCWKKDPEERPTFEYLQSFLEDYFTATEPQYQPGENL

Usually inhibition stands for the relative decrease from the control value, in per cent. Regarding `CCOc1nccc2c1nc(-c1nonc1N)n2CC`, the inhibition in experiment [1] turned out to be 6.4%; in [2], 5.3%; in experiment [3] it was 8.93%; in experiment [4], 3.98%; in [5], 7.87%; in experiment [6], 5.75%. The inhibition in [7] was 5.08%; in [8] it was 2.9%; in experiment [9] it was 3.26%; in experiment [10] it was 6.44%; in [11], 11.4%; in experiment [12] it was 5.12%. Moreover, the inhibition is 5.25% in experiment [13]; 7.47% in [14]; -1.34% in experiment [15]; 12.8% in experiment [16]; 19.3% in experiment [17]; 0.65% in [18]. Besides, the inhibition in experiment [19] is 2.68%; in experiment [20], 0.3%.
